Test results taken from ChEMBL document CHEMBL3988442, “University of Dundee, Small-Polar-MMV Screening Library” (2021).
For some of these results: Results with a measured potency or affinity are listed apart.

Tests used:
Set-up in all cases: scale not given: direction of the effect not stated beside the values
[1] = target: Protein translocase subunit SecA (Escherichia coli (strain K12)) (UniProt P10408); experiment: Assay to Identify E. coli SecA ATPase Inhibitors; assay type: functional; conditions: 30 µM
Protein translocase subunit SecA (Escherichia coli (strain K12)), sequence (P10408 whole entry): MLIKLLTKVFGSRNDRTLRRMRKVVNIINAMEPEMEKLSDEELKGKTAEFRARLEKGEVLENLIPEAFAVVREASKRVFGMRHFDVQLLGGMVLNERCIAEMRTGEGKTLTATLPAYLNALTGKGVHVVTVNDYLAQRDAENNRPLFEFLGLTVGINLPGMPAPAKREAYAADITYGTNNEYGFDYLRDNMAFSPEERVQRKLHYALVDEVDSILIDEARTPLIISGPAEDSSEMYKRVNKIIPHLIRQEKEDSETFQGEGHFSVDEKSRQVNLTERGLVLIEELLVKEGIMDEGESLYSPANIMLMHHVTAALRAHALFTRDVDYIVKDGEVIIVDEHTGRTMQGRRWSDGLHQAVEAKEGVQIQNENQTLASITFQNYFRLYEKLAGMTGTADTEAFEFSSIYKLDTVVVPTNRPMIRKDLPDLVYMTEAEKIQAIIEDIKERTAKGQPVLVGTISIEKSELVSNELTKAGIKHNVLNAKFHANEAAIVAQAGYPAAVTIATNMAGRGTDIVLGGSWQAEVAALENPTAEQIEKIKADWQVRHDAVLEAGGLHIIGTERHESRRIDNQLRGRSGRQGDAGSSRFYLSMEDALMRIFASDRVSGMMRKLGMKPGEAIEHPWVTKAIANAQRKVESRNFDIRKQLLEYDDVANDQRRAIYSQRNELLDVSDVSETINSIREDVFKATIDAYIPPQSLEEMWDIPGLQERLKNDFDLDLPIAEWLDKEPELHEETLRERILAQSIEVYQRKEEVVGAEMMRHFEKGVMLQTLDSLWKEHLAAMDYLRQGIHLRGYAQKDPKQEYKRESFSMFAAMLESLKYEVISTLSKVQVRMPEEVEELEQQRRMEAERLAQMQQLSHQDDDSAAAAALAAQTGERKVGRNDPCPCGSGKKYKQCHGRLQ

[2] = target: T1, Ubiquitin-activating enzyme e1, putative (Leishmania donovani (strain BPK282A1)) (UniProt E9BSI1); experiment: Leishmania donovani Ubiquitin Activating Enzyme (LdE1); assay type: functional; conditions: 30 µM
T1 sequence (whole entry): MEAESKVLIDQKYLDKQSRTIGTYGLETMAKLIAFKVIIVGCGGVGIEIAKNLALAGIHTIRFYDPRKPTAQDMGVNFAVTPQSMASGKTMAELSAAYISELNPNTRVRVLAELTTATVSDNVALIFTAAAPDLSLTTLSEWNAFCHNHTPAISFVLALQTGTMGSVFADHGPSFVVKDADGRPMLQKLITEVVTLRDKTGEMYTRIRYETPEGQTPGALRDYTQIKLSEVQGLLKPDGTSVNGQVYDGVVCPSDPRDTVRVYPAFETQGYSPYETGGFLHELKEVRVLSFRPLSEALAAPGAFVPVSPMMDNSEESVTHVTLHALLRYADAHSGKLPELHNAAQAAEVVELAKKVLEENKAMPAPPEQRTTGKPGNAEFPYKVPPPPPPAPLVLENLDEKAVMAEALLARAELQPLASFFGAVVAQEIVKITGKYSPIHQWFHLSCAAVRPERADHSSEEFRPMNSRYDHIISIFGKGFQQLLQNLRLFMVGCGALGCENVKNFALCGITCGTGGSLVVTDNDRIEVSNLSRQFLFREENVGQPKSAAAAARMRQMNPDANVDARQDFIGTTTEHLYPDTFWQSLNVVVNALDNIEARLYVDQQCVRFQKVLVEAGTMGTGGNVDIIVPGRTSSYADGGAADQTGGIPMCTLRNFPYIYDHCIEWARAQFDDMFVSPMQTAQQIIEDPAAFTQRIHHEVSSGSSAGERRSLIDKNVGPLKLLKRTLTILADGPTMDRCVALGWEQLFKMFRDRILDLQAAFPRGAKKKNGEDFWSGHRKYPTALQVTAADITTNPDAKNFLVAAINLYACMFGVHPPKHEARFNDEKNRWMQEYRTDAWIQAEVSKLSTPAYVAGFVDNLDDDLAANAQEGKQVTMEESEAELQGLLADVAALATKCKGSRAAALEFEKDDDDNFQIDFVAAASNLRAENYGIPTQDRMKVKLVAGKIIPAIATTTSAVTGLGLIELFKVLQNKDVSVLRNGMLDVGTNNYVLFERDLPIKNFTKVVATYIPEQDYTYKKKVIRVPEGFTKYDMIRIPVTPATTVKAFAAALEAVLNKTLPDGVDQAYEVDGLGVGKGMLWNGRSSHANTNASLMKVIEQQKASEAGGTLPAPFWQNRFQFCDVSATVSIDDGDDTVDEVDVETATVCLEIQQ

[3] = target: Sialic acid-binding Ig-like lectin 9 (Homo sapiens) (UniProt Q9Y336); experiment: Hs-Siglec9 ALPHAscreen SOP 20170721; conditions: 10 µM
Sialic acid-binding Ig-like lectin 9 (Homo sapiens), sequence (Q9Y336 whole entry): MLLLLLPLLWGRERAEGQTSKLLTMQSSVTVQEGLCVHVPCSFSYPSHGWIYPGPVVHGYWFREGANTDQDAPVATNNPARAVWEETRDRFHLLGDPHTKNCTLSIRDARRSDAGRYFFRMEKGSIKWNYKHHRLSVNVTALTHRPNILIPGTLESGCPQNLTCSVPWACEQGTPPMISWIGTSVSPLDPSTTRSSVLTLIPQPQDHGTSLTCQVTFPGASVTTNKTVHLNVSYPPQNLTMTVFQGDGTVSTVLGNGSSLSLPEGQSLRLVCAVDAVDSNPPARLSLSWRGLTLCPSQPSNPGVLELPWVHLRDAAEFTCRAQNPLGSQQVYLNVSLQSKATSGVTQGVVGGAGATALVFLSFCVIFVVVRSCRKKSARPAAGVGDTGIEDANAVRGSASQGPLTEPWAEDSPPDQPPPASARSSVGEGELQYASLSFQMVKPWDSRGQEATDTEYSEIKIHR

Trypanosoma cruzi = experiment: Trypanosoma cruzi phosphomannomutase and mannose-1-phosphate guanylyltransferase assay; assay type: functional; conditions: 10 µM
[4] = target: T2, Arginase-2, mitochondrial (Homo sapiens) (UniProt P78540); experiment: in vitro enzyme assay to detect the production of urea directly proportional to the activity of Arginase II; assay type: functional; conditions: 33.3 µM; further: in the data most compounds retested in dose-response had high values
T2 sequence (whole entry): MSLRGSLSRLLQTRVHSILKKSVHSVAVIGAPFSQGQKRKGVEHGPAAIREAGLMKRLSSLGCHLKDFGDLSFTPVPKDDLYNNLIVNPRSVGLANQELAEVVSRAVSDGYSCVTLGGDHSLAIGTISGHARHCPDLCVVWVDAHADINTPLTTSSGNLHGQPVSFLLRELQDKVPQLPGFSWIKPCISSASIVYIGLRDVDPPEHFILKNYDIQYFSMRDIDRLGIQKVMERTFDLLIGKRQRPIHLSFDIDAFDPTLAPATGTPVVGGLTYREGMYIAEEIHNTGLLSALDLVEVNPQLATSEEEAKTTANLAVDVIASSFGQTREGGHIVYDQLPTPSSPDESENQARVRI

[5] = target: T3, Proteasome subunit beta (Trypanosoma cruzi) (UniProt O96673); experiment: Trypanosoma cruzi proteasome chymotrypsin-like activity (TcProtChymo) assay.; further: in the data most compounds retested in dose-response had high values; assay type: functional; conditions: 9.37 µM
T3 sequence (whole entry): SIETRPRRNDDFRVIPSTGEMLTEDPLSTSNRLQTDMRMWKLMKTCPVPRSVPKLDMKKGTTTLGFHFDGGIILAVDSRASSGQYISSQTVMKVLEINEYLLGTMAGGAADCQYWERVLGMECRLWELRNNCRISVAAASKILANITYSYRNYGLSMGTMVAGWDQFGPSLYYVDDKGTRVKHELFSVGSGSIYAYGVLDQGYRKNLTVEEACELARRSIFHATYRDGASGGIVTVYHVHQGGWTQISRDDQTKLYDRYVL

Homo sapiens = species: Homo sapiens; experiment: To identify inhibition of the IFN signalling (Jak-Stat) pathway via expression of an eGFP reporter gene under the control of an IFN-stimulated response element (ISRE) containing MxA promoter.; assay type: functional; conditions: 30 µM
[6] = target: T4, Tyrosyl-tRNA synthetase, putative (Trypanosoma cruzi (strain CL Brener)) (UniProt Q4DSP6); experiment: Trypanosoma cruzi tyrosyl tRNA synthetase (TcYRS) _High Tyrosine SOP; assay type: functional; conditions: 30 µM; further: in the data most compounds retested in dose-response had high values
T4 sequence (whole entry): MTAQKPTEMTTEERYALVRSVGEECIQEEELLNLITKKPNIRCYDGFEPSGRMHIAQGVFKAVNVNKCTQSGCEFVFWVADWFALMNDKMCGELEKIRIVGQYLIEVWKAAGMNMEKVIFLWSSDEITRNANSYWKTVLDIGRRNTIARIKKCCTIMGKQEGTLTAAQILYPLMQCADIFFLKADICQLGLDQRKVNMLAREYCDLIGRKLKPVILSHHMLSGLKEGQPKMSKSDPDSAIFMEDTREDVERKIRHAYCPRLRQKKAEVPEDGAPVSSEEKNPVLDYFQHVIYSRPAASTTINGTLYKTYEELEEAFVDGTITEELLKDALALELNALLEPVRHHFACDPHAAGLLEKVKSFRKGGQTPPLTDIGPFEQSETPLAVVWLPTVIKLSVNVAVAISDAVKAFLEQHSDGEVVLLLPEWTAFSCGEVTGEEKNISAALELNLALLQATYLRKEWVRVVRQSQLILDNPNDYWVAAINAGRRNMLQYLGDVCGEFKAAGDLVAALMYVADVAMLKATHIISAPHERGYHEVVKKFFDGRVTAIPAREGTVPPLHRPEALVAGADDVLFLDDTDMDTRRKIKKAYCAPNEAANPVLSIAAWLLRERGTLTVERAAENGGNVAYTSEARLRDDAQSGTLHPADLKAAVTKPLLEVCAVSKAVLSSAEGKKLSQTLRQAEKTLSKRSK

[7] = target: T4, Tyrosyl-tRNA synthetase, putative (Trypanosoma cruzi (strain CL Brener)); experiment: Trypanosoma cruzi tyrosyl tRNA synthetase (TcYRS) SOP; assay type: functional; conditions: 30 µM
[8] = target: Chromo domain-containing protein 1 (Saccharomyces cerevisiae (strain ATCC 204508 / S288c) (Baker's yeast)) (UniProt P32657); experiment: ScCHD-1 Enzyme Inhibition Assay; assay type: functional; conditions: 30 µM; further: in the data most compounds retested in dose-response had high values
Chromo domain-containing protein 1 (Saccharomyces cerevisiae (strain ATCC 204508 / S288c) (Baker's yeast)), sequence (P32657 whole entry, the tested form may be a part): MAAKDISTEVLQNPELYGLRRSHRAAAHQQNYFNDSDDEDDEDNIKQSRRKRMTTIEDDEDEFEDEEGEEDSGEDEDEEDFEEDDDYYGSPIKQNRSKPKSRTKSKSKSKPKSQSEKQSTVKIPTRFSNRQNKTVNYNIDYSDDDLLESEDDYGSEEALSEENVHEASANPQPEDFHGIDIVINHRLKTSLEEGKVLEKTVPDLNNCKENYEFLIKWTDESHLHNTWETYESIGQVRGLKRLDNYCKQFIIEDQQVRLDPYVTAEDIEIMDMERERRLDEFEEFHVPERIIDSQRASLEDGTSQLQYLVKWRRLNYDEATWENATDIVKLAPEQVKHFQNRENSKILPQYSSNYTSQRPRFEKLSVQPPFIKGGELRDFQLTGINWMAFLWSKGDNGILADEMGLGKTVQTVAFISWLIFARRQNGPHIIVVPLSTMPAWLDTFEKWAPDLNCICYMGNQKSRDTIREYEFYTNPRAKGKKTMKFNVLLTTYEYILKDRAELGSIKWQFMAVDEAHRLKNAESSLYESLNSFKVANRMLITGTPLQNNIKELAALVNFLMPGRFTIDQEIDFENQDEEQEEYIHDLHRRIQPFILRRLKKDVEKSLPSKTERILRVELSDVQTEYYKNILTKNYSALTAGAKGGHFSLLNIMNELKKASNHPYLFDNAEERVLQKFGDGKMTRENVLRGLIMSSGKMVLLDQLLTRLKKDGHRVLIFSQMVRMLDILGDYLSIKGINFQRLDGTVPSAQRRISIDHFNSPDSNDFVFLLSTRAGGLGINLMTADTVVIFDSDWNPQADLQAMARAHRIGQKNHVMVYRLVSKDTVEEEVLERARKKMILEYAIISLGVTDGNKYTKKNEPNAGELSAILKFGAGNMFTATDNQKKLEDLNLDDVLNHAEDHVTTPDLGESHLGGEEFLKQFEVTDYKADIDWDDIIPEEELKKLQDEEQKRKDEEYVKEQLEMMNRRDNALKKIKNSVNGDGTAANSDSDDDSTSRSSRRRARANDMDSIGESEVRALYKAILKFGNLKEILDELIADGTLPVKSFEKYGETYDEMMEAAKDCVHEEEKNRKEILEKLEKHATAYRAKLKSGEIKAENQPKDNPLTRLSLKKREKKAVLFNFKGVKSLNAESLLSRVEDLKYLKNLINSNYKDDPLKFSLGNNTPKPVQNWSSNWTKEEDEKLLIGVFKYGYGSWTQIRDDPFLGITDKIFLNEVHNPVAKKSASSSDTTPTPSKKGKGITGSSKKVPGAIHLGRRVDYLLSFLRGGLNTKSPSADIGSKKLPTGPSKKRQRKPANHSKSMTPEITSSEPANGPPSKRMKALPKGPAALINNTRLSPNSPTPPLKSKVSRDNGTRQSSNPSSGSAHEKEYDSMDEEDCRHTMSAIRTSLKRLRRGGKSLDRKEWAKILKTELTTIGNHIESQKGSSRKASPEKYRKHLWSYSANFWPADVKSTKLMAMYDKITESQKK

| Compound | Percent Effect [1] | Percent Effect [2] | Percent Effect [3] | Percent Effect (Trypanosoma cruzi) | Percent Effect [4] | Percent Effect [5] | Percent Effect (Homo sapiens) | Percent Effect [6] | Percent Effect [7] | Percent Effect [8] |
| --- | --- | --- | --- | --- | --- | --- | --- | --- | --- | --- |
| CC(c1cccc(S(N)(=O)=O)c1)N(C)CCc1ccccc1 (stereo not drawn) | -0.406% | 20.8% | -4.37% | -0.933% | -4.3% | 10.9% | 13.6% | 6.86% | 16.5% | -9.02% |
| Cc1ccc(C(=O)N2CCCS2(=O)=O)cc1Cl | -1.08% | 5.33% | -1.7% | -4.62% | 3.1% | 3.99% | -6.01% | 0.526% | 0% | -6.7% |
| O=C(CSc1ccccn1)N1C[C@H]2CC[C@@H]1CN(Cc1cscn1)C2 | -11.4% | 0% | 4.87% | -3.78% | -0.35% | 13.9% | 11.3% | -3.72% | -4.88% | -3.86% |
| CN(C)CC1CN(Cc2ccsc2)Cc2nccn2C1 (stereo not drawn) | -3.4% | 6.49% | -4.24% | -1.85% | 3.24% | 18.4% | -9.26% | 8.95% | 12.8% | 6.09% |
| CCNc1cc2c(nn1)CCN(C(=O)c1ccc(CNC(C)=O)o1)C2 | -4.81% | 8% | 4.09% | -1.81% | 3.99% | 6.36% | 5.79% | 3.68% | 15.4% | -12.3% |
| COCCN(C)C[C@@H]1CCC[C@@H]2CN(c3cc(OC)ncn3)C[C@@H]21 | -6.04% | 3.9% | -3.68% | -1.27% | -5.26% | 13.9% | 11.6% | 7.89% | 7.69% | 0.558% |
| Cc1ccc(CN2CCC(c3nnc(CN4CCCCC4)n3C)CC2)o1 | -5.23% | 0% | 2.13% | -0.873% | -0.35% | 5.99% | 1.11% | 1.6% | 4.88% | 3.06% |
| CCOC1COC2(CCN(Cc3ccc4c(c3)OCO4)CC2)C1 (stereo not drawn) | -2.81% | 19.5% | 5.28% | -1.13% | 3.65% | 5.06% | 17.9% | 8.7% | 12.5% | -4.64% |
| Cc1cc(C)n(CC2CCCCN2CCCS(N)(=O)=O)n1 (stereo not drawn) | 1.22% | 18.7% | -2.13% | -2.01% | 4.88% | 12.8% | 8.38% | -0.526% | 7.69% | -8.39% |
| Cc1cnc(CN(C)C2CCN(CCc3cnn(C)c3)C2)o1 (stereo not drawn) | -3.84% | 0% | 0.368% | -1% | 2.66% | 3.65% | 2.79% | 4.74% | 5.13% | -8.2% |
| Cc1nccn1Cc1nnc(C2CCCN(Cc3cccnc3)C2)n1C (stereo not drawn) | -4.77% | 16.2% | 4.69% | 5.53% | -6.64% | 12.3% | 5.04% | 9.04% | 14.6% | -2.63% |
| CCCS(=O)(=O)N1CCN(c2ccnc(N3CCCC3)n2)CC1 | -0.256% | 0% | 12.4% | 6.89% | 8.04% | 6.85% | -21.8% | 2.66% | 4.88% | -3% |
| CCn1cnnc1CNC(=O)N1CCOCC1 | -3.29% | 0% | 6.4% | -3.41% | 2.66% | 2.97% | -3.83% | 2.63% | 0% | -2.64% |
| OCC1CCCCN1c1ccc(-c2nc(-c3ccccc3F)no2)cn1 (stereo not drawn) | -2.19% | -5.41% | 7.51% | 5.14% | 16.4% | – | 1.31% | -0.532% | 4.88% | 86.3% |
| Cc1[nH]/c(=N\C(=O)c2csc(NC3CC3)n2)sc1C | -5.11% | 8.11% | -0.99% | -1.84% | -1.75% | – | 10.7% | 11.2% | 14.6% | 14.5% |
| CN1CC(=O)N(c2ccccc2)CC12CCN(CC1CC1)C2 (stereo not drawn) | -2.12% | -1.3% | -3.04% | -6.13% | 1.22% | 10.5% | -3.51% | -0.526% | 0% | -0.704% |
| Cc1ccc2oc(C(=O)N3CCC(C(=O)N4CCCC4)CC3)cc2n1 | -3.66% | 7.69% | 1.13% | 2.35% | 6.56% | -0.768% | 7.89% | 9.09% | 18.1% | -0.651% |
| O=C(CN1CCCC(c2ccc(C(=O)O)cc2)C1)NC1CC1 (stereo not drawn) | -9.44% | 5.41% | 8.6% | 7.08% | 8.04% | 1.2% | -14.3% | 6.92% | 12.2% | -1.84% |
| CC(=O)N1CCCn2nc(CNS(=O)(=O)c3cc(C)cs3)cc2C1 | -6.27% | 2.7% | -0.0396% | -2.42% | 4.54% | 4.11% | 0.293% | 4.79% | 7.32% | 3.74% |
| CC(C)(C)c1n[nH]c(C2CN(C(=O)CCC3CC3)CCO2)n1 (stereo not drawn) | -3.72% | 5.13% | -3.95% | 9.86% | -1.23% | 5.38% | -22.9% | 3.35% | 13.2% | -2.58% |
| COc1ccc2c(c1)OC1(CCN(Cc3ccc(F)cc3)CC1)CC2=O | -2.19% | 14.3% | -1.29% | 2.63% | 2.74% | 9.36% | 24.9% | 2.9% | 2.5% | -12.1% |
